Source: PubChem BioAssay (National Center for Advancing Translational Sciences (NCATS))
Only some compounds are listed: those with a hit (about 4.8% of all), similar ones and a draw of the others.
TSHR agonist: agonists of human thyroid stimulating hormone receptor. P16473. HEK293-CNG-TSHR cells (CNG channel as cAMP sensor), membrane potential dye, cAMP. Potency, µM (highest dose often 57.1 µM), hits mostly activators. 73,000 compounds, 0.48% hits. AID 926; active = well fitted activation curve with a large enough effect in the main read-out, with a control signal flat, not every such curve was filed as active; inconclusive = small, poorly fitted or top-dose-only effect, or a change in a side signal; inactive = no such curve, though single readings can be large or run the other way; reference of the percent scale not stated here;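 also: the control signal comes from parental cells without the receptor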
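HEK 293 cells stably expressing TSHR and a modified CNG channel, with CNG-only parental cells as counterscreen, were preloaded 60 min at room temperature with membrane potential dye containing 100 uM RO 20-1724. Compound exposure was 30 min, and depolarization was read as fluorescence at 590 nm.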
HEK293 cAMP ctrl: parental HEK293 cAMP activation (counter-screen); AID 938; parental HEK293 CNG cAMP sensor, membrane potential fluorescence; 73,000 compounds, 2.5% hits; Potency, µM (highest dose often 57.1 µM), most hits filed as activators; also: nearly all actives have a fitted effect of over 55% in size
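Parental HEK 293 cells stably expressing a cAMP-gated CNG channel were loaded with membrane potential dye containing 100 uM RO 20-1724 for 60 min. Compound added for 30 min; depolarization read as fluorescence intensity at 590 nm.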
ERK AVP inh: blocks ERK signaling stimulated by vasopressin; 72,000 compounds, 0.99% hits; AID 995; Potency, µM (highest dose often 57.5 µM), usual class: inhibitors; HEK293-V1b, vasopressin-stimulated pERK AlphaScreen; also: nearly all actives have a fitted effect of over 55% in size
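HEK293 cells stably expressing V1b receptor, seeded overnight in 1% FBS, were treated with compounds for 30 min at 37C, then stimulated 5 min with 25 nM vasopressin; phospho-ERK read by AlphaScreen SureFire after lysis.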
Caspase-7 inhib: caspase-7 (human) inhibition, allosteric or competitive; recombinant caspase-7, Ac-DEVD-AFC fluorescence rate; Potency, µM (doses to about 57.5 µM), most hits filed as inhibitors; P55210; 75,000 compounds, 0.02% hits; AID 889; active = well fitted inhibition curve with a large enough effect in the main read-out, with a control signal flat, not every such curve was filed as active; inconclusive = small, poorly fitted or top-dose-only effect, or a change in a side signal
Casp1 inh: caspase-1 (human) inhibition, allosteric or competitive; P29466; 75,000 compounds, 0.03% hits; Potency, µM (series often up to 57.5 µM), usual class: inhibitors; Caspase-1 enzyme, Ac-WEHD-AFC fluorogenic rate; AID 900
15-hLO inh: inhibitors of human 15-lipoxygenase (ALOX15). P16050. purified 15hLO-1, xylenol orange hydroperoxide absorbance. Potency, µM (top dose mostly 57.1 µM), usual class: inhibitors. 74,000 compounds, 1.4% hits; also: nearly all actives have a fitted effect of over 55% in size
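Compounds were preincubated 15 min at room temperature with 40 nM purified human enzyme (25 mM Hepes pH 7.5, 0.01% Triton X-100); 50 uM arachidonic acid reacted 6 min. Fe-xylenol orange detection, 30 min, absorbance ratio 573/405 nm.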
Each line names hits and unclear results; the compound was inactive in the other large screens. Unless noted, calls follow the shape of the dose curve; as a rule, active = well fitted curve in the direction sought with a large enough effect; inconclusive = small, poorly fitted or top-dose-only effect, or another doubt; inactive = no such curve, though single readings can be large; an effect the other way counts as inactive or inconclusive.

Cc1cc(Br)ccc1OCC(=O)N(Cc1nc(-c2ccccc2)no1)C(C)C	TSHR agonist inconclusive, HEK293 cAMP ctrl 10µM, 15-hLO inh inconclusive
O=C(NCCN1CCOCC1)c1ccc(Cc2nc3ccccc3[nH]2)cc1	none (no result: ERK AVP inh)
COCCNc1nc(C(C)(C)C)nc2c1nnn2Cc1ccccc1Cl	TSHR agonist inconclusive, HEK293 cAMP ctrl 2.5µM
O=C(Cc1cccs1)Nc1nc(-c2ccccc2)cs1	ERK AVP inh 10µM
O=C(O)c1cc(S(=O)(=O)Nc2cccc(F)c2)ccc1Cl	none (no result: ERK AVP inh)
[O-][n+]1onc2c1CCc1c-2nc(-c2ccccc2)n1OCc1ccccc1	TSHR agonist inconclusive, HEK293 cAMP ctrl 13µM
Cn1c(CSc2ccccc2)c(C#N)c2ccccc21	TSHR agonist inconclusive, HEK293 cAMP ctrl 25.1µM
C=CCn1c(SCC(=O)c2ccc(O)c(O)c2)nnc1-c1ccccc1OC	15-hLO inh inconclusive
C=C1C(=O)C=C2CN(C(=O)c3ccccc3)[C@@](Cc3ccc(F)cc3)(C(=O)OC)[C@@H]12	TSHR agonist inconclusive, HEK293 cAMP ctrl inconclusive, ERK AVP inh 10µM (no result: 15-hLO inh)
CCCOc1c(OC)cccc1C1CC(=O)Nc2cc3c(cc21)OCO3 (stereo not given)	TSHR agonist inconclusive, HEK293 cAMP ctrl inconclusive
Cc1cccn2c(=O)c3cc(C(=O)N4CCc5ccccc5C4)n(C)c3nc12	none
CC(C)=CCC[C@](C)(O)C1CC=C(C)CC1 (stereo not given in full)	15-hLO inh 13µM (no result: TSHR agonist, HEK293 cAMP ctrl)
CN(C)C(=O)c1ccc(-c2nc(Nc3ccncc3)c3ccccc3n2)cc1	none
CCOc1ccccc1NC(=O)c1ccccc1-c1nc(-c2ccccc2)no1	TSHR agonist inconclusive, HEK293 cAMP ctrl 15.8µM
CC(=O)N1CCCc2cc(S(=O)(=O)N(C)CCC#N)ccc21	none
O=c1c(-c2ccc3c(c2)OCCO3)coc2cc(O)cc(O)c12	TSHR agonist inconclusive, HEK293 cAMP ctrl inconclusive, ERK AVP inh inconclusive, 15-hLO inh 15.8µM
CCOC(=O)c1cnc(-n2nc(C)cc2C)nc1NC(C)c1ccccc1 (stereo not given)	TSHR agonist inconclusive, HEK293 cAMP ctrl 25.1µM
O=C(CC1Nc2ccccc2NC1=O)NC1CCCCC1 (stereo not given)	TSHR agonist inconclusive, HEK293 cAMP ctrl inconclusive
Cc1nc2cnc(N3CCOCC3)nc2n(C2CC2)c1=O	none
COc1ccc(-n2c(=O)c(C)nc3cnc(Oc4ccccc4)nc32)cc1	none
CN1CCN(c2nc(-c3cccnc3)nc3ccccc23)CC1	none
COc1ccccc1N1C(=O)CC(Nc2ccc(N3CCOCC3)cc2)C1=O (stereo not given)	ERK AVP inh inconclusive, 15-hLO inh 12.6µM
NS(=O)(=O)c1ccc(C(=O)O)cc1	none
COc1ccc(Oc2ncc3nc(C)c(=O)n(Cc4cccc(OC)c4)c3n2)cc1	TSHR agonist inconclusive, HEK293 cAMP ctrl 25.1µM
O=C(Nc1cccc(Cl)c1N1CCCC1)c1cc2ccccc2o1	TSHR agonist inconclusive, HEK293 cAMP ctrl 25.1µM
COc1ccc(S(=O)(=O)n2nc(-c3cc(OC)c(OC)c(OC)c3)cc2N)cc1OC	none
CCOC(=O)c1cnc(-n2nc(C)cc2C)nc1NCc1ccccc1	TSHR agonist inconclusive, HEK293 cAMP ctrl 20µM, ERK AVP inh inconclusive
CN(C)c1nc(-c2ccccc2C(F)(F)F)nc2ccccc12	none
COCc1nc2ccccc2n1Cc1ccccc1	none
O=S(=O)(c1ccccc1)N1CCC2(CCCN(c3ccccn3)C2)CC1	TSHR agonist inconclusive, HEK293 cAMP ctrl inconclusive
Cc1ccc2[nH]c(=O)c(CN(Cc3ccccc3)Cc3nnnn3C3CCCC3)cc2c1	TSHR agonist inconclusive, HEK293 cAMP ctrl 25µM, Casp1 inh inconclusive, 15-hLO inh inconclusive
COc1ccc(CNc2cc(C)nc3ncnn23)c(OC)c1	TSHR agonist inconclusive, HEK293 cAMP ctrl 3.98µM
